# Data: ChEMBL document CHEMBL1961873, “Compounds: GSK PKIS; Assays: Nanosyn kinase panel” (2012)
# Experiments:
# [1] = biological target: High affinity nerve growth factor receptor (Homo sapiens) (UniProt P04629); conditions: at 1 µM;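 note: each value is the mean percent inhibition of TRKA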
# [2] = biological target: BDNF/NT-3 growth factors receptor (Homo sapiens) (UniProt Q16620); conditions: at 0.1 µM
# [3] = biological target: BDNF/NT-3 growth factors receptor (Homo sapiens) (UniProt Q16620); conditions: at 1 µM
# [4] = biological target: NT-3 growth factor receptor (Homo sapiens) (UniProt Q16288); conditions: at 0.1 µM
# [5] = biological target: NT-3 growth factor receptor (Homo sapiens) (UniProt Q16288); conditions: at 1 µM
# [6] = biological target: T1, Tyrosine-protein kinase TXK (Homo sapiens) (UniProt P42681); conditions: at 0.1 µM
# T1 sequence (whole entry): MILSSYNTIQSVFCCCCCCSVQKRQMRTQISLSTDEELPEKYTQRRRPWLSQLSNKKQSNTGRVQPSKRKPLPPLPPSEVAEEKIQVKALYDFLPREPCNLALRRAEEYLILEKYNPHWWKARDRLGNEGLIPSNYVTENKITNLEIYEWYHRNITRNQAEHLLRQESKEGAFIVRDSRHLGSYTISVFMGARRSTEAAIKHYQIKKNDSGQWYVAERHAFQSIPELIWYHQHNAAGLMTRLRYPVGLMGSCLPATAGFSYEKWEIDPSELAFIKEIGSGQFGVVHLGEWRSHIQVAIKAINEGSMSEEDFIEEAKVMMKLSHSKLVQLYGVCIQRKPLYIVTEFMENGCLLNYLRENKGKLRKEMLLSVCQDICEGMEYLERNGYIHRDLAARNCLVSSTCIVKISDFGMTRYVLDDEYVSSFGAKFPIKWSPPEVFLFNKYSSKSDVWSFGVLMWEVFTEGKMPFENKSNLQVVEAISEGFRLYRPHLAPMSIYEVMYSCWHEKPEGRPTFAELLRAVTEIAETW
# [7] = biological target: T1, Tyrosine-protein kinase TXK (Homo sapiens); conditions: at 1 µM
# [8] = biological target: Non-receptor tyrosine-protein kinase TYK2 (Homo sapiens) (UniProt P29597); conditions: at 0.1 µM;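 note: each value is a mean of the inhibition readings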
# [9] = biological target: T2, Dual specificity protein kinase TTK (Homo sapiens) (UniProt P33981); conditions: at 1 µM;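 note: reported figures are mean TTK inhibition at 1 µM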
# T2 sequence (whole entry): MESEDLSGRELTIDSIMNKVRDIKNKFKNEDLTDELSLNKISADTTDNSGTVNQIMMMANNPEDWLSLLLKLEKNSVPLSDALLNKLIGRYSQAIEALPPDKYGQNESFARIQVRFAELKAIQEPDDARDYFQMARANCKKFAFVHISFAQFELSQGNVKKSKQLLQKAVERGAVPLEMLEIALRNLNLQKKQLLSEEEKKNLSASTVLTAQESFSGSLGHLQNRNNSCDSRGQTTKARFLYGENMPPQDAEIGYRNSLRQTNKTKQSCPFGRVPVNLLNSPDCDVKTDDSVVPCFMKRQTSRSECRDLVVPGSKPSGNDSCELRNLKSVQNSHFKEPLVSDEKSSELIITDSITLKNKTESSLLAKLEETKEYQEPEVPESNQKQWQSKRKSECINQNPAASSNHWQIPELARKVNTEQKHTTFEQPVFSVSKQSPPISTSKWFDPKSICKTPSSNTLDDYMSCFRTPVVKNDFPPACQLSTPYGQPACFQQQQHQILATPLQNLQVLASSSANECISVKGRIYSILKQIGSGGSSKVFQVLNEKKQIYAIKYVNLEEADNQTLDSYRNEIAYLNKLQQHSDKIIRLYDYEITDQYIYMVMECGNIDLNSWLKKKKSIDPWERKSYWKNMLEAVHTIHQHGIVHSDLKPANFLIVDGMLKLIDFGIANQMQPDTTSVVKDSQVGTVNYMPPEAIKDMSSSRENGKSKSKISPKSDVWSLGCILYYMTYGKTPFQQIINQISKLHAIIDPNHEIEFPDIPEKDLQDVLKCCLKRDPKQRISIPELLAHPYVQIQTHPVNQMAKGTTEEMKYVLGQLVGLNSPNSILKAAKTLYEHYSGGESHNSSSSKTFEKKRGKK
# [10] = biological target: T3, Aurora kinase A (Homo sapiens) (UniProt O14965); conditions: at 0.1 µM
# T3 sequence (whole entry): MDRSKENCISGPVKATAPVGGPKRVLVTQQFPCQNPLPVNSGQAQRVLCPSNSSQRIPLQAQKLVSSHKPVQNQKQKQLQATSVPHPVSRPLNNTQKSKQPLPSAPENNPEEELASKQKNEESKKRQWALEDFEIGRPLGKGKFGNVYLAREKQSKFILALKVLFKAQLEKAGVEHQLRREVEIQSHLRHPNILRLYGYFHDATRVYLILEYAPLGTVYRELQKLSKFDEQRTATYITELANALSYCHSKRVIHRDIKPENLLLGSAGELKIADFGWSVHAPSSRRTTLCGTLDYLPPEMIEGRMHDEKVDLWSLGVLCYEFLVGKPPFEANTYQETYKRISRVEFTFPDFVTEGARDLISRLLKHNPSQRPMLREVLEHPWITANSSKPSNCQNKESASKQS
# [11] = biological target: T3, Aurora kinase A (Homo sapiens); conditions: at 1 µM
# [12] = biological target: Aurora kinase B (Homo sapiens) (UniProt Q96GD4); conditions: at 0.1 µM
# [13] = biological target: Aurora kinase B (Homo sapiens) (UniProt Q96GD4); conditions: at 1 µM
# [14] = biological target: T4, Aurora kinase C (Homo sapiens) (UniProt Q9UQB9); conditions: at 0.1 µM
# T4 sequence (whole entry): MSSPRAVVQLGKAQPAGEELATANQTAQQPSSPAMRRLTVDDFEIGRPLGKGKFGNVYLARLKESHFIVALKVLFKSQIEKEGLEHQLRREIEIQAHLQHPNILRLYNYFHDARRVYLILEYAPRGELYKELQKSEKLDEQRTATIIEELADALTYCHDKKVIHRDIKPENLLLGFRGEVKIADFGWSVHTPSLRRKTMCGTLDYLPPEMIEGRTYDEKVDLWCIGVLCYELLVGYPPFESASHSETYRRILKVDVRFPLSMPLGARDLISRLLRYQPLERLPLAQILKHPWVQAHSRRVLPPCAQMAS
# [15] = biological target: T4, Aurora kinase C (Homo sapiens); conditions: at 1 µM
# [16] = biological target: Serine/threonine-protein kinase 10 (Homo sapiens) (UniProt O94804); conditions: at 0.1 µM
# [17] = biological target: Serine/threonine-protein kinase 10 (Homo sapiens) (UniProt O94804); conditions: at 1 µM
# [18] = biological target: T5, Mitogen-activated protein kinase kinase kinase kinase 2 (Homo sapiens) (UniProt Q12851); conditions: at 0.1 µM
# T5 sequence (whole entry): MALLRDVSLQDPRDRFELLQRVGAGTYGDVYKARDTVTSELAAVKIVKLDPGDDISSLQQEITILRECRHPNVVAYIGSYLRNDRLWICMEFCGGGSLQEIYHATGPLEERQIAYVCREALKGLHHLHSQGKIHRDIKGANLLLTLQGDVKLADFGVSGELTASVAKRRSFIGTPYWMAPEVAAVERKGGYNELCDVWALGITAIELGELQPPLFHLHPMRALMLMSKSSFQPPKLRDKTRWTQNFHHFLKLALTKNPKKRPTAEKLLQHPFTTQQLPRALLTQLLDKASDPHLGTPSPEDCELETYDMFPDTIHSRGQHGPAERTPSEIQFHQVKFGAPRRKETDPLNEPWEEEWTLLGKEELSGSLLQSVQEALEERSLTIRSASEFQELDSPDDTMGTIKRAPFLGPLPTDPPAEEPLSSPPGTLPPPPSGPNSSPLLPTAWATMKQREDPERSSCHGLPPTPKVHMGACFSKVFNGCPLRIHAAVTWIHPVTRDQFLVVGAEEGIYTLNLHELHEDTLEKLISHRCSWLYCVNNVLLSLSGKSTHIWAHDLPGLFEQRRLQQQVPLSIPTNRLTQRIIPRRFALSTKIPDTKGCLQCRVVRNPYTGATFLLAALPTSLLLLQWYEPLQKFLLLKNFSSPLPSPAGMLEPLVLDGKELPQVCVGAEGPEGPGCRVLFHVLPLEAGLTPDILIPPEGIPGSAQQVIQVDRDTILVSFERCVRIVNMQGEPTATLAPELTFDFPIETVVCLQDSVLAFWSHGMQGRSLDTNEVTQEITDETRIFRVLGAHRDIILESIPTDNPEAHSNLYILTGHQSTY
# [19] = biological target: T5, Mitogen-activated protein kinase kinase kinase kinase 2 (Homo sapiens); conditions: at 1 µM
# [20] = biological target: Mitogen-activated protein kinase kinase kinase kinase 4 (Homo sapiens) (UniProt O95819); conditions: at 0.1 µM
# Chain of High affinity nerve growth factor receptor (Homo sapiens) (P04629 33-796 limits assumed): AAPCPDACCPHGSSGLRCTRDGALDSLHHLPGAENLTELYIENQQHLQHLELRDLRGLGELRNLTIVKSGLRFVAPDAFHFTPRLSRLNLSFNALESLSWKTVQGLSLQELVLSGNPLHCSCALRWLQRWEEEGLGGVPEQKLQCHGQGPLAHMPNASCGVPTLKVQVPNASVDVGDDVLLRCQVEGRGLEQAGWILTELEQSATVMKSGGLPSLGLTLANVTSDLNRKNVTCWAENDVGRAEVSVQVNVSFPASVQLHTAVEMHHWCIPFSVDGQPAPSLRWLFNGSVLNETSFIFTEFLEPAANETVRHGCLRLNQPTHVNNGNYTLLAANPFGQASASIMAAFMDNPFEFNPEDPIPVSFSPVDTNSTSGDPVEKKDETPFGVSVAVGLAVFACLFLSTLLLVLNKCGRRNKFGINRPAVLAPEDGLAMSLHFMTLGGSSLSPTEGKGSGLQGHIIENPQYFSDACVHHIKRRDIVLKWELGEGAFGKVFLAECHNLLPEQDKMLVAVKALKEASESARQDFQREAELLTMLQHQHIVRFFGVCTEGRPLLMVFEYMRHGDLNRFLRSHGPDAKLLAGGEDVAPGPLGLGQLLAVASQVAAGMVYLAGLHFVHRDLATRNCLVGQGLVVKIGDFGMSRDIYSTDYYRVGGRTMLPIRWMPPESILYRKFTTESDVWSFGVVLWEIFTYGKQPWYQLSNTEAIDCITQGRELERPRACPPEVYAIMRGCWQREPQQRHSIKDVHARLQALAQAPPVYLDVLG
# Chain of Aurora kinase B (Homo sapiens) (Q96GD4 whole entry): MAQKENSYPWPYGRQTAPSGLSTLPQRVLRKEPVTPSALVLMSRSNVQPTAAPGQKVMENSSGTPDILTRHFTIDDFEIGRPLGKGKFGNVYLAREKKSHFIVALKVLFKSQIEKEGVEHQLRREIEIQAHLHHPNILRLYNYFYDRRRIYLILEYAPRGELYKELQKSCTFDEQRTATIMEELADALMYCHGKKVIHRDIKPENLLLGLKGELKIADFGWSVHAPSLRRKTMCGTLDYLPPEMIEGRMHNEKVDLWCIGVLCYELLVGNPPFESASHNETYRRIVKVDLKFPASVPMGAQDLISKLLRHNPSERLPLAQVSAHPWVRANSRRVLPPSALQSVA
# Chain of BDNF/NT-3 growth factors receptor (Homo sapiens) (Q16620 32-822 limits assumed): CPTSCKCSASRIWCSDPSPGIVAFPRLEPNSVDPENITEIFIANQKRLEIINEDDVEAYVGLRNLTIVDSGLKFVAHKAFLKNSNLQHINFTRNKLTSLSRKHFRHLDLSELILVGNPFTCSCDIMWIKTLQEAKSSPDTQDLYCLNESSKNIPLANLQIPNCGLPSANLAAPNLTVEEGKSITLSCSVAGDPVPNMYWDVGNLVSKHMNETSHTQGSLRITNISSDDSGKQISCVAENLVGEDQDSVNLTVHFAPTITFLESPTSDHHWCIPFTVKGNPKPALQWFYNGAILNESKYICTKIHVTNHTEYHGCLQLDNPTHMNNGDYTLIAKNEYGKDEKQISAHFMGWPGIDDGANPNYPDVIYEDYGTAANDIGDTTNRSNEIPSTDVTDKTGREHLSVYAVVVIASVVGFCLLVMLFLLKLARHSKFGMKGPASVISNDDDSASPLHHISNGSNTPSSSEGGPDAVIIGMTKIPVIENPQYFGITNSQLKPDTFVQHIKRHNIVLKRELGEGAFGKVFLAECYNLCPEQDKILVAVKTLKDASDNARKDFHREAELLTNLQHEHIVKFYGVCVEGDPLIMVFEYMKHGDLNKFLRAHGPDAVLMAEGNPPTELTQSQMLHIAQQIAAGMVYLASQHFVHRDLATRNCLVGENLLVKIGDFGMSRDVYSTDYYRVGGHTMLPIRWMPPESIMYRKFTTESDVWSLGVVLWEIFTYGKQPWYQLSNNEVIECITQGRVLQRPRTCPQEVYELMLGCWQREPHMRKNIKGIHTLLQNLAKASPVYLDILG
# Chain of NT-3 growth factor receptor (Homo sapiens) (Q16288 32-839 limits assumed): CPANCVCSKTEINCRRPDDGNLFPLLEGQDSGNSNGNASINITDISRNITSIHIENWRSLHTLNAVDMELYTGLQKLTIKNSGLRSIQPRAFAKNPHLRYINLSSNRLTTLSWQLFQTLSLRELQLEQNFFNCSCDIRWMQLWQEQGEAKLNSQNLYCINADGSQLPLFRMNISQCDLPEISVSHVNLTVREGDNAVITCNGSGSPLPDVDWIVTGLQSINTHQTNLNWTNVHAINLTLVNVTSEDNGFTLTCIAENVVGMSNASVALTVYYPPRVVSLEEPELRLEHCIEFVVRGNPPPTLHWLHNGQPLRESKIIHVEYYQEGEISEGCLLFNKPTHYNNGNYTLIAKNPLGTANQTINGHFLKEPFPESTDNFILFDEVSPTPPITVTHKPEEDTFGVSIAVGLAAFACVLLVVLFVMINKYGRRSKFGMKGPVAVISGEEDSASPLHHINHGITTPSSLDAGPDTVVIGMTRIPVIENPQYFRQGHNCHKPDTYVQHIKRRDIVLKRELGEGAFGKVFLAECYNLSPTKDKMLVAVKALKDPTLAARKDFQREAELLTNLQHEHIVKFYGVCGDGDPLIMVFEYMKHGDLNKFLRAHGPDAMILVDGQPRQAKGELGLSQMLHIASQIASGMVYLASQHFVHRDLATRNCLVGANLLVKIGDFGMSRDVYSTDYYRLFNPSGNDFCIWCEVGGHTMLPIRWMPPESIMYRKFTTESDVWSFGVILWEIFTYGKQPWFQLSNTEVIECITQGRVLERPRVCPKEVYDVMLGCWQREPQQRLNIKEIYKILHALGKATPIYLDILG
# Chain of Non-receptor tyrosine-protein kinase TYK2 (Homo sapiens) (P29597 whole entry): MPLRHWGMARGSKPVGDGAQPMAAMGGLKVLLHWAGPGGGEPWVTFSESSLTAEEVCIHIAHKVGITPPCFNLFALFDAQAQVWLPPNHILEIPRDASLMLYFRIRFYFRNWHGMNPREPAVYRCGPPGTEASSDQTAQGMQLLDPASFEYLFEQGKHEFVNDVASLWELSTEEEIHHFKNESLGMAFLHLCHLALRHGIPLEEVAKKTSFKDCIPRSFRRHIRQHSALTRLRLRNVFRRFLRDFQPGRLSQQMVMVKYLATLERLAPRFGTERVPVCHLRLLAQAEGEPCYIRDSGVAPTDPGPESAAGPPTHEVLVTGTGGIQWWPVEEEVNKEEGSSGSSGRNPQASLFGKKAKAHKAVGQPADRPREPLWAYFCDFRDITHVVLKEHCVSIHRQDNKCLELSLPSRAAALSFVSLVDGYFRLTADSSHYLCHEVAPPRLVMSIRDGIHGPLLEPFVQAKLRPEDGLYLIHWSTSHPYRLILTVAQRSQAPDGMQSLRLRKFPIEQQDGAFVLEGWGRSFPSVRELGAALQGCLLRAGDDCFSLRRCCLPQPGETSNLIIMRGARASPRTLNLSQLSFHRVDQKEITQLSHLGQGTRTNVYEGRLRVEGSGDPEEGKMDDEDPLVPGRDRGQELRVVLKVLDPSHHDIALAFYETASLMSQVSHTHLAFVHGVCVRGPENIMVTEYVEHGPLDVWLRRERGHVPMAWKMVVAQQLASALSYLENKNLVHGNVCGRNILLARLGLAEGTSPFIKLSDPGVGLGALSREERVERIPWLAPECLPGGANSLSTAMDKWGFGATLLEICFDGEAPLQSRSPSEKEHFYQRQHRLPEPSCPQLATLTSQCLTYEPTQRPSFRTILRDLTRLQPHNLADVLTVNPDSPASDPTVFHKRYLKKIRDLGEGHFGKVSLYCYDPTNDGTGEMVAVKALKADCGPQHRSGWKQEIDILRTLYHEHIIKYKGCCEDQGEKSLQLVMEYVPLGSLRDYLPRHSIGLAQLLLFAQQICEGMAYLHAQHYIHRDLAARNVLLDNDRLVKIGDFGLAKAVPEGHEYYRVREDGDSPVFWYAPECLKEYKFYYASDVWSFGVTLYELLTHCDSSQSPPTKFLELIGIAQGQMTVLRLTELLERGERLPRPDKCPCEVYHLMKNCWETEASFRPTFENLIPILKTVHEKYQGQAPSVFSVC
# Chain of Serine/threonine-protein kinase 10 (Homo sapiens) (O94804 whole entry, looked up): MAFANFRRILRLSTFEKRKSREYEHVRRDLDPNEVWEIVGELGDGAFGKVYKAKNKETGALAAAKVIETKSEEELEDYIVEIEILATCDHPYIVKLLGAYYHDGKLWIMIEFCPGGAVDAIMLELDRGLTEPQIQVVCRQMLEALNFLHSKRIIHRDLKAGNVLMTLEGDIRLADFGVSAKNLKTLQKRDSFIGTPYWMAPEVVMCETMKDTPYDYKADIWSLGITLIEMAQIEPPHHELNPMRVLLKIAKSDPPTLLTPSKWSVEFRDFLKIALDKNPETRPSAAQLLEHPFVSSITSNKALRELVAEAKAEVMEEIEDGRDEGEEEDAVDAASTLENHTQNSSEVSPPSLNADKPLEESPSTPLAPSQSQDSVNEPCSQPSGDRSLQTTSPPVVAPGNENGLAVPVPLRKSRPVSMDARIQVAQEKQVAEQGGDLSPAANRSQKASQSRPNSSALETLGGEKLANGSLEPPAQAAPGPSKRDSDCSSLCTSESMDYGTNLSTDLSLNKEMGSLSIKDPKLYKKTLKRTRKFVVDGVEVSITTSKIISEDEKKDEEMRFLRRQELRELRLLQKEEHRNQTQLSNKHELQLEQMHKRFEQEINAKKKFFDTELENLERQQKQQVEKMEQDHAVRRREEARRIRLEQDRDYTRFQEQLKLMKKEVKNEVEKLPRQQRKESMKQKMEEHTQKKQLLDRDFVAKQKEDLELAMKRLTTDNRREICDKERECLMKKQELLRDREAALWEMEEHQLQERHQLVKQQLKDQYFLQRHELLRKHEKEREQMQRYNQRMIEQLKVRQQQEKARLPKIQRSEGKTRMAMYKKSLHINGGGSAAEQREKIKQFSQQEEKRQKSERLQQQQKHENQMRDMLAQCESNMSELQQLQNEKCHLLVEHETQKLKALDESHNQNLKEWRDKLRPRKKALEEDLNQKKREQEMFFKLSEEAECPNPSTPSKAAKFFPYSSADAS
Structure (SMILES),inhibition [1],inhibition [2],inhibition [3],inhibition [4],inhibition [5],inhibition [6],inhibition [7],inhibition [8],inhibition [9],inhibition [10],inhibition [11],inhibition [12],inhibition [13],inhibition [14],inhibition [15],inhibition [16],inhibition [17],inhibition [18],inhibition [19],inhibition [20]
CCn1c(-c2nonc2N)nc2c(C#CC(C)(C)O)ncc(OC[C@@H]3CCCN3)c21,-3.52%,-0.66%,0.79%,1.15%,-0.37%,-0.98%,1.67%,-0.97%,4.1%,3.07%,1.08%,-1.36%,0.87%,1.23%,1.45%,-0.11%,5.64%,2.41%,3.31%,0.39%
NS(=O)(=O)c1ccc(-c2ccc3c(NC(=O)C4CC4)n[nH]c3c2)cc1,0.03%,0.8%,5.39%,2.06%,9.04%,3.28%,4.88%,-5.6%,7.86%,3.44%,15.3%,3.22%,0.63%,1.15%,14.4%,4.04%,5.59%,-0.26%,2.11%,3.77%
Fc1ccc(-c2ncn(C3CCNCC3)c2-c2ccnc(Oc3ccccc3)n2)cc1,1.69%,1.68%,2.74%,1.74%,1.25%,-5.33%,-2.78%,-1.8%,6.14%,-3.42%,-2.89%,-0.82%,1.75%,-4.42%,-1.24%,6.38%,8.33%,1.61%,4.65%,1.76%
COc1cccc(COc2cc(-n3cnc4ccccc43)sc2C(N)=O)c1,-7.54%,-0.03%,-0.8%,-2.79%,-1.55%,-1.73%,2.43%,-1.93%,4.76%,2.16%,2.21%,-1.57%,1.15%,1.58%,3.73%,4.63%,39.4%,1.4%,7.04%,1.37%
NS(=O)(=O)c1ccc(N/C=C2\C(=O)Nc3ccc4ncsc4c32)cc1,51.3%,19.1%,65.9%,21.6%,66.9%,-0.44%,10.8%,1.37%,62.4%,30%,80.2%,19.6%,55.2%,22.5%,79.2%,5.85%,16.2%,12.8%,52.1%,55.1%
Cc1cc(-c2ccco2)cc(C)c1/C=C/c1cncc(-c2nn[nH]n2)c1,-4.92%,-0.9%,4.36%,-0.6%,5.53%,-0.29%,4.01%,0.06%,4.48%,3.01%,20%,0%,3.63%,-0.32%,7.33%,2.24%,2.3%,1.39%,1.37%,1.07%
CCn1c(-c2nonc2N)nc2c(C#CC(C)(C)O)nc(O[C@@H](CN)c3ccccc3)cc21,0.16%,-1.86%,1.16%,-1.62%,0.7%,2.06%,2.31%,2.96%,8.72%,0.22%,5.65%,0.38%,6.56%,-0.63%,1.38%,1.16%,19.8%,4.66%,24.8%,2.87%
